The record followed here is PubChem BioAssay (Tox21).

Values without a mark were called inactive. Inconclusive results are not listed. The source made the active and inactive calls. Unless noted, the call rests on the fitted dose curve; in most records, active means well fitted curve in the direction sought with a large enough effect in the repeat runs; inconclusive means weak or mixed curves; inactive means no such curve, though single readings can be large; an effect the other way counts as inactive or inconclusive.

Assay [1] can be described thus: qHTS assay to test for compound auto fluorescence at 535 nm (green) in HEK293 cells (AID 720680). On the technique in general: qHTS replaces the single test concentration by a dilution series.
The nature of assay [2]: qHTS assay to test for compound auto fluorescence at 460 nm (blue) in HEK293 cell free culture (AID 720681). The gist of the method: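 Test compounds were pinned into cell-free culture medium (DMEM with 10% FBS) and fluorescence was read directly at Ex/Em 405/460 nm. Signals were expressed as fluorescence equivalents of triamterene, with DMSO vehicle as control.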
Assay [3] is described as follows: qHTS assay to test for compound auto fluorescence at 535 nm (green) in HEK293 cell free culture (AID 720682). The procedure, abridged: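 Each library compound, or DMSO control, is added by pintool to medium alone, comprising DMEM and 10% FBS. Emission at 535 nm following 485 nm excitation is quantified against fluorescein.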
Assay [4] in a line: qHTS assay to test for compound auto fluorescence at 590 nm (red) in HEK293 cell free culture (AID 720683). The gist of the method: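 Tox21 10K library compounds were pinned into cell-free DMEM with 10% FBS and fluorescence was read at excitation 540 nm. Activity is expressed as Rose Bengal sodium equivalency.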
Assay [5] in a line: qHTS assay to test for compound auto fluorescence at 590 nm (red) in HepG2 cell free culture (AID 720684). The procedure, abridged: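 Readout: intrinsic compound fluorescence at 590 nm emission after 540 nm excitation, scaled to Rose Bengal sodium. Matrix was cell-free MEM with 10% FBS; DMSO vehicle wells served as control.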
Assay [6] can be described thus: qHTS assay to test for compound auto fluorescence at 460 nm (blue) in HepG2 cell free culture (AID 720685). The procedure, abridged: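 Cell-free plates of MEM plus 10% FBS received 23 nL compound or DMSO vehicle; blue-channel (405/460 nm) intensity scored against triamterene as reference fluorophore.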
Assay [7] can be described thus: qHTS assay to test for compound auto fluorescence at 535 nm (green) in HepG2 cell free culture (AID 720686).
Assay [8] in a line: qHTS assay to test for compound auto fluorescence at 460 nm (blue) in HepG2 cells (AID 720687). The gist of the method: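 Cells (2,000/well in MEM with 10% FBS) attached overnight at 37 C, then were exposed to compound or DMSO for 1 hr at 37 C, 5% CO2. Fluorescence read at Ex/Em 405/460 nm, expressed as triamterene-equivalent signal.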
The target of assay [9] is Glucocorticoid receptor (Homo sapiens) (UniProt P04150). The experiment in a line: qHTS assay to identify small molecule agonists of the glucocorticoid receptor (GR) signaling pathway (AID 720691; active means well fitted activation curve with a large enough effect in the signal ratio in the repeat runs, not every such curve was filed as active; the % refers to the signal ratio). The settings on record: GR-bla HeLa, beta-lactamase reporter ratio, 18 h; activation: at 62.4 µM (top of the series). The procedure, abridged:
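Compounds in DMSO, alongside positive controls, were added to GR-bla HeLa reporter cells and incubated 18 h at 37 C; GRE-driven beta-lactamase was detected by fluorescence after 2 h with FRET substrate at room temperature.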

For assay [10] the target is unchanged. Nature of the assay: qHTS assay to identify small molecule antagonists of the glucocorticoid receptor (GR) signaling pathway (AID 720692; active means well fitted inhibition curve with a large enough effect in the signal ratio in the repeat runs, not every such curve was filed as active; the % refers to the signal ratio). The procedure, abridged: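 In a 1536-well cell format, compounds were added 4 h after seeding GR-bla HeLa cells, together with dexamethasone at 5 nM final; reporter activity was measured by FRET-substrate fluorescence following 18 h at 37 C.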

The nature of assay [11]: qHTS assay to identify small molecule antagonists of the glucocorticoid receptor (GR) signaling pathway - cell viability counter screen (AID 720693). Further: nearly all actives have a fitted effect of over 55% in size.
The nature of assay [12]: qHTS assay for identifying genotoxic compounds that show differential cytotoxicity against isogenic chicken DT40 cell lines with known DNA damage response pathways - wild type cell line (AID 743012). Further: nearly all actives have a fitted effect of over 60% in size. Further: potency means the concentration at half of the fitted maximal effect. The procedure, abridged:
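Viability of DNA repair-proficient chicken DT40 cells was assessed by CellTiter-Glo luminescence following 40 h compound exposure at 37 C/5% CO2.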

Assay [13] in a line: qHTS assay for identifying genotoxic compounds that show differential cytotoxicity against isogenic chicken DT40 cell lines with known DNA damage response pathways - Rad54/Ku70 mutant cell line (AID 743015). Further: nearly all actives have a fitted effect of over 60% in size. Further: potency means the concentration at half of the fitted maximal effect.
The nature of assay [14]: qHTS assay to identify small molecule antagonists of the androgen receptor (AR) signaling pathway - cell viability counter screen (AID 743033; further: nearly all actives have a fitted effect of over 45% in size).
The nature of assay [15]: qHTS assay to identify small molecule antagonists of the androgen receptor (AR) signaling pathway using the MDA cell line - cell viability counter screen (AID 743041; further: nearly all actives have a fitted effect of over 45% in size). The procedure, abridged:
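qHTS viability read-out; MDA-kb2 AR-luc; R1881-stimulated; 16 h exposure at 37C, 0% CO2; CellTiter-Fluor, 30 min; fluorescence intensity.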

Assay [16] in a line: qHTS assay for identifying genotoxic compounds that show differential cytotoxicity against isogenic chicken DT40 cell lines with known DNA damage response pathways - Rev3 mutant cell line (AID 743014). Further: nearly all actives have a fitted effect of over 55% in size.
In assay [17] the target is Androgen receptor (Homo sapiens) (UniProt P10275). The experiment in a line: qHTS assay to identify small molecule antagonists of the androgen receptor (AR) signaling pathway (AID 743035; active means well fitted inhibition curve with a large enough effect in the signal ratio in the repeat runs, not every such curve was filed as active; the % refers to the signal ratio). The gist of the method:
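Reporter HEK293 cells were exposed to compounds and R1881 overnight (16 h, 37C); beta-lactamase activity was then quantified by FRET fluorescence.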

Assay [18] has the same target. The experiment in a line: qHTS assay to identify small molecule agonists of the androgen receptor (AR) signaling pathway using the MDA cell line (AID 743040; further: nearly all actives have a fitted effect of over 20% in size). The procedure, abridged: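 Agonist activity is measured as luciferase luminescence in human MDA-kb2 cells whose MMTV reporter responds to both AR and GR. Compounds in DMSO incubate 16 h at 37C, 0% CO2, and ONE-Glo is read after 30 min.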

Assay [19] has the same target. Nature of the assay: qHTS assay to identify small molecule antagonists of the androgen receptor (AR) signaling pathway using the MDA cell line (AID 743042; further: nearly all actives have a fitted effect of over 55% in size). The procedure, abridged:
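MDA-kb2 cells (human breast carcinoma, stably carrying an MMTV-luciferase reporter responsive to AR and GR) were plated at 3,000 cells/well and preincubated 5 hr at 37C, then given compound plus R1881 agonist for 16 h. ONE-Glo luminescence was read.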

Assay [20] has the same target. Nature of the assay: qHTS assay to identify small molecule agonists of the androgen receptor (AR) signaling pathway (AID 743036; active means well fitted activation curve with a large enough effect in the signal ratio in the repeat runs, with a control signal flat, not every such curve was filed as active; the % refers to the signal ratio). The procedure, abridged:
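Following a 4 h settling period, AR-UAS-bla HEK293 cells were dosed with compounds for 16 h at 37C. A 2 h room-temperature incubation with LiveBLAzer B/G FRET substrate preceded the fluorescence measurement.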

Chain of Androgen receptor (Homo sapiens) (P10275 whole entry, looked up): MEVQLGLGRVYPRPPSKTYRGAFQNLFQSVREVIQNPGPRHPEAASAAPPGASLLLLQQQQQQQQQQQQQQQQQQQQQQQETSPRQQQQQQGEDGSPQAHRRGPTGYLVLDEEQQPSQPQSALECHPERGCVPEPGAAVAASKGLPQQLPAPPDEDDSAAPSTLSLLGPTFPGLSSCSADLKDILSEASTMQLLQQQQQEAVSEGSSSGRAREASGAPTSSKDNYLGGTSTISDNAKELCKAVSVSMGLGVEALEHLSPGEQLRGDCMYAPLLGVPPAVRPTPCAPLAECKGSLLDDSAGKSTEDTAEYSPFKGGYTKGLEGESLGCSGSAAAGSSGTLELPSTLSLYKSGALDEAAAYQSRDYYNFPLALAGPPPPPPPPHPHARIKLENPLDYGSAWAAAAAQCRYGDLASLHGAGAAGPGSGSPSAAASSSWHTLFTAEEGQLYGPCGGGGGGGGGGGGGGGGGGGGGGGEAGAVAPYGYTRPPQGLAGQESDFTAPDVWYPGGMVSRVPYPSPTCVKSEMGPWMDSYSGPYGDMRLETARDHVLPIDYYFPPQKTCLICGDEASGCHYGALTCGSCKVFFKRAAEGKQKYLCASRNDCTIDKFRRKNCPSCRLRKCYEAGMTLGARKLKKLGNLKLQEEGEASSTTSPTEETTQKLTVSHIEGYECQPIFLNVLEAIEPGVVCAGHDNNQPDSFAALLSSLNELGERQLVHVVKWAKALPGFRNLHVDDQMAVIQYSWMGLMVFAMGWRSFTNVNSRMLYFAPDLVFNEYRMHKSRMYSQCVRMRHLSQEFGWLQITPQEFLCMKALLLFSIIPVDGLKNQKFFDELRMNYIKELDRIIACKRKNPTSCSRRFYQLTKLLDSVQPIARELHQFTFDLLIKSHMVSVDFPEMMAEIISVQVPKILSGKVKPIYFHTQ
Chain of Glucocorticoid receptor (Homo sapiens) (P04150 whole entry, looked up): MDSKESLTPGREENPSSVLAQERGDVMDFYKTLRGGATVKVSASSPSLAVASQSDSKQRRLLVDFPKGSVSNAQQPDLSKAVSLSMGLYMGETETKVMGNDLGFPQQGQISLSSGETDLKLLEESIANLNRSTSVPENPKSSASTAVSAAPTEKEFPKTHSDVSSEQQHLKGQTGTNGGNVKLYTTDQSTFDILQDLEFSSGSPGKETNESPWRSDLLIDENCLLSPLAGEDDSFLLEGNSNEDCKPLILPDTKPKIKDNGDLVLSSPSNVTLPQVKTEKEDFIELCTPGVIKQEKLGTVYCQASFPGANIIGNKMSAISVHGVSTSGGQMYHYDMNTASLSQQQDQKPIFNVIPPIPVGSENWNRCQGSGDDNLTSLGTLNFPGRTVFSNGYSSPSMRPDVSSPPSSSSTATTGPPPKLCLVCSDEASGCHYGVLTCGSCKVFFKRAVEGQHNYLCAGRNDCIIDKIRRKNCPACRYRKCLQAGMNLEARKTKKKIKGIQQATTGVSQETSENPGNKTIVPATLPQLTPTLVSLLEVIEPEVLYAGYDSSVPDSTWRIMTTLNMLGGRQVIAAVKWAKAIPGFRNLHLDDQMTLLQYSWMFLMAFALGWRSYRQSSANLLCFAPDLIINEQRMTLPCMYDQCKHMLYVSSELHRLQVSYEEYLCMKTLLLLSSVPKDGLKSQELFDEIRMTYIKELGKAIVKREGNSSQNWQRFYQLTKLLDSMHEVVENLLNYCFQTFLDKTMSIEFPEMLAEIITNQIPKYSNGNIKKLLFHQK

Take `C[S+](C)CCC(N)C(=O)O` (stereo not drawn): the compound was called inactive in assay [1], in assay [3], in assay [4] and in [5]. Moreover, the Potency entry in [2], in [6], in [7], in [8], in [9] and in assay [10] was “inactive” throughout. For the same compound, the Potency entry in assay [11], in assay [12], in assay [13], in assay [14] and in assay [15] was “inactive” in each case.

In the case of `COc1c(O)cc2c(c1O)[C@@H]1O[C@H](CO)[C@@H](O)[C@H](O)[C@H]1OC2=O`, the result in [1], in assay [3], in assay [4] and in [5] was inactive. The Potency entry in assay [2], in [6], in [7], in [8], in assay [9] and in assay [10] was “inactive” each time. The Potency result in assay [11], in [12], in [16], in [13], in [14] and in [17] was “inactive” in each case. The Potency result in assay [18], in assay [15] and in [19] was “inactive” in each case.

Consider `CCOC(=O)COc1ccc2c(=O)cc(-c3ccccc3)oc2c1`, for which the call in [1], in assay [3], in assay [4] and in assay [5] was inactive. In addition, the Potency result in assay [2], in assay [6], in [7], in assay [8], in assay [9] and in assay [10] was “inactive” each time. In addition, the Potency entry in assay [11], in assay [16], in assay [14] and in assay [15] was “inactive” each time. Further, the Potency in assay [12] and in assay [13] was 29.8 µM (active) in each case.

Take `Nc1ccc(N)c([N+](=O)[O-])c1`: the call in assay [1], in [3], in [4] and in assay [5] was inactive. The Potency entry in assay [2], in assay [6], in assay [7] and in [8] was “inactive” throughout.

With `CC[C@@H](C)[C@H](N)C(=O)O`, the compound was classed as inactive in [1], in [3], in assay [4] and in [5]. In addition, the Potency entry in assay [2], in [6], in assay [7], in [8], in [9] and in assay [10] was “inactive” in each case. The Potency entry in [11], in assay [12], in assay [16], in assay [13], in [14] and in assay [15] was “inactive” each time.

With `C=CC(N)CCC(=O)O` (stereo not drawn), the result in assay [1], in assay [3], in assay [4] and in assay [5] was inactive. In addition, the Potency entry in assay [2], in assay [6], in assay [7], in assay [8], in [9] and in [10] was “inactive” throughout. Besides, the Potency entry in assay [11], in [12], in assay [16], in assay [14] and in assay [15] was “inactive” throughout.

For the compound `CCN(CC)C(=O)[C@]1(c2ccccc2)C[C@@H]1CN`, the compound was classed as inactive in assay [1], in assay [3], in [4] and in [5]. The Potency result in [2], in [6], in assay [7], in [8], in [9] and in [10] was “inactive” in each case. Moreover, the Potency result in [11], in assay [12], in assay [13] and in assay [15] was “inactive” in each case.

In the case of `CC1(C)CCC(NC(=O)[C@@H](N)CCC(=O)O)CC1`, the result in [1], in [3], in assay [4] and in assay [5] was inactive. Besides, the Potency entry in assay [2], in assay [6], in assay [7], in assay [8], in [9] and in assay [10] was “inactive” each time. Also, the Potency entry in [11], in [12], in [16], in assay [13], in assay [14] and in [17] was “inactive” throughout. For the same compound, the Potency result in assay [20], in [18], in assay [15] and in assay [19] was “inactive” each time.
